Compounds without any hit were thinned out: in the full panel of roughly 83,000, 20% have a hit.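 Values shown are percent growth following 48 h exposure of cells in 96-well plates to a single concentration of compound; below 10 was considered active.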 Unmarked numbers belong to inactive results. Activity calls are given as the source filed them.
Legend:
Assay in all cases: NCI-60 one-dose screen, 48 h (100 = growth as untreated, 0 = no growth, -100 = all killed)
Conditions in all cases: 10 µM unless noted
NCI-H23 lung = tested on: NCI-H23 lung
NCI-H226 lung = tested on: NCI-H226 lung
NCI-H322M lung = tested on: NCI-H322M lung
HOP-62 NSCLC = tested on: HOP-62 NSCLC
NCI-H460 lung = tested on: NCI-H460 lung
HOP-92 NSCLC = tested on: HOP-92 NSCLC
NCI-H522 lung = tested on: NCI-H522 lung
A549/ATCC NSCLC = tested on: A549/ATCC NSCLC
786-0 renal = tested on: 786-0 renal
COLO 205 colon = tested on: COLO 205 colon
DU-145 prostate = tested on: DU-145 prostate
K-562 leukemia = tested on: K-562 leukemia
MALME-3M melanoma = tested on: MALME-3M melanoma
MDA-MB-231 breast = tested on: MDA-MB-231 breast
RXF 393 renal = tested on: RXF 393 renal
SF-268 CNS = tested on: SF-268 CNS
SF-295 CNS = tested on: SF-295 CNS
SF-539 CNS = tested on: SF-539 CNS
UACC-257 melanoma = tested on: UACC-257 melanoma
M14 melanoma = tested on: M14 melanoma

Row | SMILES | growth (NCI-H23 lung) | growth (NCI-H226 lung) | growth (NCI-H322M lung) | growth (HOP-62 NSCLC) | growth (NCI-H460 lung) | growth (HOP-92 NSCLC) | growth (NCI-H522 lung) | growth (A549/ATCC NSCLC) | growth (786-0 renal) | growth (COLO 205 colon) | growth (DU-145 prostate) | growth (K-562 leukemia) | growth (MALME-3M melanoma) | growth (MDA-MB-231 breast) | growth (RXF 393 renal) | growth (SF-268 CNS) | growth (SF-295 CNS) | growth (SF-539 CNS) | growth (UACC-257 melanoma) | growth (M14 melanoma)
1 | Cc1ccc(N=Nc2c(N)nn3c(-c4cc5ccccc5oc4=O)ccnc23)cc1 | 28% | 33.4% | 51.6% | 48.5% | 50% | 49.9% | 64.9% | 45.1% | 53.4% | 6.35% (active) | 43.7% | 40.7% | 67.1% | 30.7% | 7.4% (active) | 56.8% | 57.4% | -3.24% (active) | 90.3% | 46.6%
2 | CC(=O)C[n+]1cccc2c3ccccc3ccc21 | 85.4% | 97% | 89.7% | 109% | 82.4% | 85.2% | 82.7% | 56.9% | 94.8% | 70.5% | 105% | 69% | 63.5% | 85.7% | 46.3% | 66.5% | 93.9% | 89.6% | 48.8% | 98.7%
3 | O=C1N/C(=N\c2nccs2)S/C1=C\c1ccc([N+](=O)[O-])cc1 | 32.7% | 6.47% (active) | 23.2% | 37.4% | 8.33% (active) | 16.7% | -1.75% (active) | 9.8% (active) | 19.7% | 23.2% | 39.9% | 13.3% | 28.4% | 10.8% | 8.41% (active) | 19.9% | 15% | 4.72% (active) | 8.51% (active) | 5.66% (active)
4 | COc1ccc(-c2nc3ccc(-c4nnc(SCc5ccccc5)o4)cc3[nH]2)cc1 | 8.09% (active) | -76.5% (active) | 0.722% (active) | -72.7% (active) | -15.7% (active) | 20.9% | -16.2% (active) | -5.6% (active) | -62.5% (active) | 44.6% | 10.2% | 11.2% | -74.9% (active) | -67.3% (active) | -75.3% (active) | -6.18% (active) | -75% (active) | -99.7% (active) | 21.8% | 5.59% (active)
5 | O=C(Nc1ccc(-c2ccc3c(c2)NC(=O)/C3=C\c2ccc[nH]2)cc1)Nc1ccc(Cl)c(Cl)c1 | 37.8% | 78.1% | 73.4% | 61.9% | 17.4% | 88.5% | 63% | 62% | 35.9% | 58% | 54.3% | 39% | 68.7% | 71.5% | -1.35% (active) | 48.9% | 23.3% | -48.9% (active) | 76% | 59.3%
6 | CS(=O)(=O)Nc1cncc(-c2ccc3ncnc(NCc4ccccc4)c3c2)c1 | 21.8% | 38.5% | 47.2% | 46.5% | 83.3% | -12.3% (active) | 39.4% | 90.1% | 55% | 41.9% | 55.2% | 33.6% | 27.8% | 40% | 35.6% | 31.7% | 42.8% | 23.9% | 74.5% | 49%
7 | N#Cc1ccc(C(=O)NNC(=O)CSc2nc3sc4c(c3c(=O)n2-c2ccc(Cl)cc2)CCCC4)cc1 | 33.2% | 54.1% | 51.7% | 7.62% (active) | 51.8% | 45.6% | 61.5% | 61.9% | 75.5% | 110% | 70.4% | 63.4% | 39.5% | 3.65% (active) | 47.5% | 92.7% | 62.7% | -43.9% (active) | 91.4% | 44.7%
8 | O=C(Cn1c(-c2ccccc2)nc2ccccc21)N=Nc1c(O)[nH]c2ccc(Br)cc12 | 3.3% (active) | -59.9% (active) | -6.14% (active) | -68.1% (active) | -29.9% (active) | -60.6% (active) | 29.5% | 8.52% (active) | -56.2% (active) | -66.9% (active) | 3.6% (active) | 6% (active) | -20.5% (active) | -56.8% (active) | -80% (active) | -0.321% (active) | -80.4% (active) | -80.9% (active) | 9.11% (active) | 5.92% (active)

— PubChem BioAssay (NCI)
